{"source": "PubChem BioAssay (EPA / NIEHS)", "note": "Calls of active or inactive are those of the source. The calls were made as follows: active = hit-call score of the fitted dose curve at least 0.9, where 1 is the maximum; inactive = score below 0.9."}
{"target": "Hypoxia-inducible factor 1-alpha (Homo sapiens) (UniProt Q16665)", "sequence (Q16665 whole entry, looked up)": "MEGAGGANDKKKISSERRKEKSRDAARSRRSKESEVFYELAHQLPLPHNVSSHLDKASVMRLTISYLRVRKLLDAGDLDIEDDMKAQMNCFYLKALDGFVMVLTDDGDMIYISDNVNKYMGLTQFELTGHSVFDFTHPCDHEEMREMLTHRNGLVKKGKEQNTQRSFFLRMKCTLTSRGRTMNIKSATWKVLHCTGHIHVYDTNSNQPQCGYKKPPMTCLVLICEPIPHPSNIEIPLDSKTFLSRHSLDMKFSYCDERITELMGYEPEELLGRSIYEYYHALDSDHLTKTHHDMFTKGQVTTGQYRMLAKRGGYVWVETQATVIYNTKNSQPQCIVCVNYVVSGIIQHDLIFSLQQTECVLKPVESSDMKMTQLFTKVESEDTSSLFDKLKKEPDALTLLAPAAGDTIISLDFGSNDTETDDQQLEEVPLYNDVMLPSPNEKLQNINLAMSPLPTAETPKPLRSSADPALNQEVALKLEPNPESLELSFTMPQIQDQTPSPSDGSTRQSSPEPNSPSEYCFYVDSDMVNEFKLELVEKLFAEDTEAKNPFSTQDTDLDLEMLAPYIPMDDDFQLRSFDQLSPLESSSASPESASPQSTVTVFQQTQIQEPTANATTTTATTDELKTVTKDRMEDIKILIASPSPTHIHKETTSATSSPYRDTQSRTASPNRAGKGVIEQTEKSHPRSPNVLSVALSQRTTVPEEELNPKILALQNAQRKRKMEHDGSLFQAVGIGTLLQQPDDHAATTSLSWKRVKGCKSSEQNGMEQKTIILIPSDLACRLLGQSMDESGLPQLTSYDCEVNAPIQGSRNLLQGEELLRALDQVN", "assay": "ATG_HIF1a_CIS: Attagene CIS-FACTORIAL HepG2 Assay for human Hypoxia Inducible Factor 1 (HIF1A) (AID 2282951)", "details": "HepG2 Attagene cis-factorial HIF1a reporter transcription; actives raise or lower the signal", "summary_of_the_method": "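HepG2, transient cis-reporter library, 24 h dosing. RNA → RT (oligo dT) → PCR → 6-FAM primer extension → HpaI → CE. Bidirectional curve fit vs DMSO.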"}
{"compound": "C=C(C)C(=O)OCC(F)(F)C(F)(F)C(F)(F)F", "outcome": "inactive"}
{"compound": "O=P(O)(O)OCCC(F)(F)C(F)(F)C(F)(F)C(F)(F)C(F)(F)C(F)(F)F", "outcome": "inactive"}
{"compound": "CC(=O)Nc1ccc(N=Nc2cc(C)ccc2O)cc1", "outcome": "inactive"}
{"compound": "FC(F)(F)C(F)(F)C(F)(F)C(F)(F)CCI", "outcome": "inactive"}
{"compound": "CCc1c(Br)c(Br)c(Br)c(Br)c1Br", "outcome": "inactive"}
{"compound": "CC(C)(C)c1ccc(OC2CCCCC2O)cc1", "note": "(centres undefined)", "outcome": "inactive"}
{"compound": "CC(C)OC(=O)c1ccccc1C(=O)OC(C)C", "outcome": "inactive"}
{"compound": "OC[C@@H](O)[C@@H](O)[C@H](O)[C@@H](O)CO", "outcome": "inactive"}
{"compound": "CN(C)Cc1ccccc1O", "outcome": "inactive"}
{"compound": "CCc1ccc(C(c2ccc(CC)cc2)C(Cl)Cl)cc1", "outcome": "inactive"}
{"compound": "CC(C)c1ccccc1N", "outcome": "inactive"}
{"compound": "C1COCCN1", "outcome": "inactive"}
{"compound": "COC(=O)CCC(F)(F)C(F)(F)C(F)(F)C(F)(F)F", "outcome": "inactive"}
{"compound": "C=CC(=O)OCC(F)(F)C(F)(F)C(F)(F)C(F)(F)C(F)(F)C(F)(F)C(F)(F)F", "outcome": "inactive"}
{"compound": "O=S(=O)(O)c1ccc2ccccc2c1", "outcome": "inactive"}
{"compound": "CCCCC(CC)COP(=O)(O)OCC(CC)CCCC", "note": "(centres undefined)", "outcome": "inactive"}
{"compound": "COC(=O)C1CCC(C(=O)OC)CC1", "note": "(centres undefined)", "outcome": "inactive"}
{"compound": "Nc1cc(Cl)c(N)c(Cl)c1", "outcome": "inactive"}
{"compound": "O=C(O)C(F)(F)C(F)(F)OC(F)(F)F", "outcome": "inactive"}
{"compound": "CC(C)=CCCC(C)CCOC(=O)C(C)C", "note": "(centres undefined)", "outcome": "inactive"}
{"compound": "N=C(N)C(F)(F)C(F)(F)C(F)(F)C(F)(F)C(F)(F)C(F)(F)C(F)(F)F", "AC50": "242 µM (active)"}
{"compound": "O=C(Cl)C(F)(F)C(F)(F)C(F)(F)C(F)(F)C(F)(F)C(F)(F)C(F)(F)C(F)(F)F", "outcome": "inactive"}
{"compound": "C=CC(F)(F)C(F)(F)C(F)(F)C(F)(F)C(F)(F)C(F)(F)C(F)(F)C(F)(F)F", "outcome": "inactive"}
{"compound": "CS(C)(=O)=O", "outcome": "inactive"}
{"compound": "O=C(O)C(F)(F)C(F)(F)C(F)(F)C(F)(F)C(F)(F)C(F)(F)C(F)(F)C(F)(F)C(F)(F)C(F)(F)C(F)(F)C(F)(F)F", "outcome": "inactive"}
{"compound": "O=C(O)C(F)(F)C(F)(F)C(F)(F)C(F)(F)F", "outcome": "inactive"}
{"compound": "Cc1ccc(S(=O)(=O)OCC(F)(F)C(F)(F)C(F)(F)C(F)(F)C(F)(F)C(F)F)cc1", "outcome": "inactive"}
{"compound": "Cc1ccc(S(=O)(=O)NCl)cc1", "outcome": "inactive"}
{"compound": "C=C(C)C(=O)OCC(F)(F)C(F)(F)C(F)(F)C(F)(F)C(F)(F)C(F)(F)C(F)(F)F", "outcome": "inactive"}
{"compound": "FC(F)(F)C(F)(F)C(F)(F)C(F)(F)C(F)(F)C(F)(F)CCS", "outcome": "inactive"}
{"compound": "CCCCCC=O", "outcome": "inactive"}
{"compound": "CCCCCCCCC(F)(F)C(F)(F)C(F)(F)C(F)(F)C(F)(F)C(F)(F)F", "outcome": "inactive"}
{"compound": "Cc1cc(C)cc(O)c1", "outcome": "inactive"}
{"compound": "O=S(=O)(OCCOC(F)(F)F)C(F)(F)F", "outcome": "inactive"}
